Bioassay records (PubChem)
IL1B secr inh: qHTS for Inhibitors of Inflammasome Signaling: IL-1-beta AlphaLISA Primary Screen. activity change, % at 57.5 µM. THP-1 LPS/ATP IL-1B secretion, AlphaLISA, 16 h; stronger effect = lower value. AID 743279, 2014. hit rate 4.7% among 360,000; in the data active means activity change below about -50%; inconclusive means mostly about -30% to -49%
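THP-1 cells pretreated 1 hr with compounds (up to 57.5 uM final), then stimulated with LPS (250 ng/mL final) plus ATP (1.25 mM final); secreted IL-1B measured by AlphaLISA after 16 hr, decreased signal indicating inhibition.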
TDP1 cell noCPT: qHTS for Inhibitors of human tyrosyl-DNA phosphodiesterase 1 (TDP1): qHTS in cells in absence of CPT; DT40 Tdp1-/- hTDP1 cells, no CPT, ATP luminescence, 48 h; Potency, µM (top dose mostly 46.2 µM), usual class: inhibitors; hit rate 15% among 420,000; AID 686978, 2013; further: nearly all actives have a fitted effect of over 55% in size
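Stably hTDP1-transfected Tdp1-null chicken DT40 cells were treated with library compounds minus camptothecin and grown for at least 48 hr at 37 °C, after which cellular ATP was quantified by luminescence.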
HT1080 IDH1KD tx: qHTS for induction of synthetic lethality in tumor cells producing 2HG: qHTS for the HT-1080-IDH1KD cell line. HT-1080 IDH1 knockdown viability, ATP luminescence, 48 h. Potency, µM (series often up to 46.1 µM), most hits filed as cytotoxic. hit rate 2% among 360,000. AID 686971, 2013
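CellTiter-Glo luminescence after 48 h compound exposure at 37 degrees C of IDH1-knockdown HT-1080 cells in 5% FBS RPMI. %Activity scaled between DMSO wells and cell-free media wells, with curves fitted and assigned curve classes.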
HT1080NT lethal: qHTS for induction of synthetic lethality in tumor cells producing 2HG: qHTS for the HT-1080-NT fibrosarcoma cell line; HT-1080-NT fibrosarcoma viability, CellTiter-Glo ATP luminescence, 48 h; Potency, µM (titrated, usually from 46.1 µM), actives largely listed as cytotoxic; hit rate 1.6% among 360,000; AID 686970, 2013;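 further: NT is the 2HG producing partner of a matched IDH1 knockdown line; nearly all actives have a fitted effect of over 55% in size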
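Compounds were tested in concentration-response format on HT-1080-NT cells for 48 hours at 37 degrees C. Cell viability came from CellTiter-Glo luminescence; curves were classified by r2, response magnitude and activity.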
DT40 TDP1 CPT: qHTS for Inhibitors of human tyrosyl-DNA phosphodiesterase 1 (TDP1): qHTS in cells in presence of CPT; hit rate 12% among 420,000; chicken DT40 Tdp1-/-;hTDP1 cells + 20 nM CPT, ATP luminescence, 48 h; Potency, µM (highest dose often 46.2 µM), hits mostly inhibitors; AID 686979, 2013; further: nearly all actives have a fitted effect of over 55% in size
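Chicken DT40 Tdp1-/- cells stably complemented with human TDP1 were seeded at 400 cells/well in medium containing 20 nM camptothecin, exposed to pin-transferred compounds, and grown at 37 °C for at least 48 hr. Viability was read as ATP luminescence.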
Numbers stand for hits; 0 = inactive; ? = inconclusive; - = no result shown. Compounds with a hit are over-represented: about 19% of the library has one in this group of screens. Unless noted, the call rests on the fitted dose curve; in most records, active means well fitted curve in the direction sought with a large enough effect; inconclusive means small, poorly fitted or top-dose-only effect, or another doubt; inactive means no such curve, though single readings can be large; an effect the other way counts as inactive or inconclusive.

SMILES	IL1B secr inh	TDP1 cell noCPT	HT1080 IDH1KD tx	HT1080NT lethal	DT40 TDP1 CPT
Cc1ccc(CNC(=O)C2CCC(=O)N(CCc3ccc(Cl)cc3)C2)cc1 (configuration not stated)	0	?	0	0	?
O=C(CSc1nc2c([nH]c3ccccc32)c(=O)n1-c1cccc(C(F)(F)F)c1)N1CCc2ccccc21	-	8.2µM	-	-	7.3µM
O=C(CN1C2CCCC1CC(NC(=O)c1ccco1)C2)Nc1ccccc1C(F)(F)F (configuration not stated)	0	23µM	0	0	23µM
CC(=O)COc1ccc2c3c(c(=O)oc2c1C)CCCCC3	0	?	0	0	14.6µM
Cc1ccc(NC(=O)c2cc(N3C(=O)C=CC3=O)ccc2N2CCOCC2)cc1Cl	-57	3.7µM	16µM	0	4.1µM
CSCc1c(C(=O)NC2CCCc3ccccc32)oc2ccccc12 (configuration not stated)	0	?	0	0	?
COc1ccc(O)c(CN2CCC3(CCC(CNC(=O)c4ccco4)O3)CC2)c1 (configuration not stated)	-	0	-	-	0
COCCn1c(=O)c(-c2cn(C)c3ccccc23)nc2cnc(Oc3cccc(Cl)c3)nc21	-	0	-	-	0
C=CCn1c(O)c(N=NC(=O)CNC(=O)c2ccco2)c2ccccc21	0	4.11µM	20.6µM	?	6.51µM
O=C(CSc1nc2ccccc2nc1Cc1ccccc1F)Nc1cccc(C(F)(F)F)c1	-	0	-	-	0
c1ccc(Nc2nc3ccccc3[nH]2)nc1	-80	?	0	0	?
Cc1onc(-c2c(F)cccc2Cl)c1C(=O)NC(=S)NC1CCS(=O)(=O)C1 (configuration not stated)	0	0	0	0	0
O=C(NC(=S)NC1CCN(Cc2ccccc2)CC1)c1ccc(F)cc1	0	15µM	0	0	?
C(=N\Nc1nc(N2CCCC2)nc(N2CCCC2)n1)/c1ccncc1	0	0	0	0	0
CCN(CC)C(=O)C1=C(C)N(Cc2ccccc2)C(=O)C(CC(=O)NC2CCCC2)C1 (configuration not stated)	0	0	0	0	0
S=C(NCc1ccco1)N1CCN(c2nc(-c3ccccc3)cs2)CC1	-73.0	?	0	0	?
CC(C)(C)NC(=S)NC(=O)C12CC3CCC(CC(C3)C1)C2	0	?	0	0	?
CC1CCCCN1c1ncnc(N)c1[N+](=O)[O-] (configuration not stated)	-78	?	0	0	?
COc1cccc(C2=Nn3c(nnc3-c3ccccc3O)SC2)c1	0	?	0	0	?
CCN(CC)S(=O)(=O)c1ccc2oc(C(=O)NC3CCCc4ccccc43)c(C)c2c1 (configuration not stated)	0	10.3µM	0	0	14.6µM
C[C@H](CO)N1C[C@H](C)[C@@H](CN(C)S(=O)(=O)c2ccccc2)Oc2ccc(NC(=O)Nc3ccc(C(F)(F)F)cc3)cc2C1=O	0	?	?	?	21µM
O=C1Nc2c(Br)cccc2C1=O	0	11.6µM	0	0	8.2µM
COc1cccc(C(=O)NNC2=C(C(=O)C(F)(F)F)CCC2)c1	0	1.46µM	11.6µM	?	2.06µM
NS(=O)(=O)c1ccc(CCNC(=O)c2cc(S(=O)(=O)N3CCCCC3)ccc2Cl)cc1	0	0	0	0	0
Cc1cc(C)c(NC(=O)Cn2c(=O)n(-c3cccc(C(F)(F)F)c3)c(=O)c3c(C)c(C)sc32)c(C)c1	-	0	-	-	0
SMILES	IL1B secr inh	TDP1 cell noCPT	HT1080 IDH1KD tx	HT1080NT lethal	DT40 TDP1 CPT
O=C1NC(Cc2ccccc2)c2nc3ccc(Cl)cc3c(=O)n2-c2ncccc21 (configuration not stated)	0	21µM	0	0	?
CCc1cccc(C)c1NC(=S)NCCc1c(C)[nH]c2ccc(C)cc12	0	21µM	0	0	10µM
CC(CC(=O)Nc1cccc(Cl)c1)c1ccccc1 (configuration not stated)	-72	?	0	0	?
CCOC(=O)C1(CCOc2ccccc2)CCN(Cc2cccc(OCCO)c2)CC1	0	?	0	0	?
C=C1C(=O)[C@]23C[C@H]1CC[C@H]2[C@]1(C)[C@@H](OC(C)=O)CC[C@@](C)(C(=O)O)[C@H]1C[C@@H]3OC(C)=O	-99	4.1µM	6.5µM	6.5µM	2.1µM
CCOC(=O)C1(CC2CC2)CCN(C(=O)c2cccnc2C)CC1	0	?	0	0	0
CC(=O)c1c(C(C)=O)c(C)n(NC(=O)c2ccccc2Cl)c1C	0	0	0	0	0
CC1=C(C(=O)N2CCOCC2)CC(CC(=O)NCCCCc2ccccc2)C(=O)N1Cc1ccc(F)cc1 (configuration not stated)	0	?	0	0	0
C=CC[C@@H](CC(=O)N(CCO)Cc1ccccc1)C(=O)N[C@@H](COC(=O)[C@@H](CC=C)Cc1ccc(F)cc1)Cc1ccccc1	-68.2	20.6µM	?	?	20.6µM
CCOc1ccc(NC(=O)Cn2sc3nc(C)cc(C)c3c2=O)cc1	-88.6	2.59µM	0	0	2.06µM
CC(C)(CN1CCN(Cc2ccccc2)CC1)NS(=O)(=O)c1ccccc1	0	?	0	0	?
COC(=O)c1ccc(NC(=O)C2C3C=CC(C3)C2C(=O)O)cc1 (configuration not stated)	0	0	0	?	0
COc1cccc(-n2c(=O)c3c(C)c(C(=O)N(C)C)sc3n(Cc3ccc(F)cc3Cl)c2=O)c1	-	18µM	-	-	?
c1ccc(-c2ccnc3nc(N4CCN(c5ccccc5)CC4)nn23)cc1	0	21µM	0	0	18µM
CC(C)C1C(=O)N(Cc2cn(CCC3OCCO3)nn2)CCS(=O)(=O)N1Cc1ccc(-c2cccc(N(C)C)c2)cc1 (configuration not stated)	0	?	0	0	0
S=C1NC[C@H](Cc2ccccc2)N1CCCCC1CCCCC1	0	25.9µM	0	?	?
CC[N+]1=C(C)C(C)(C)c2cc(C)ccc21	0	1.6µM	5.2µM	?	8.2µM
CSc1ccc(CN2C(=O)NC3(CCCCCCC3)C2=O)cc1	0	0	0	0	0
OC(CN1C2=NCCCN2c2ccccc21)c1ccc(Cl)cc1 (configuration not stated)	0	18.4µM	?	?	?
Cc1ccc(NC(=O)[C@@H](c2ccccc2)N2Cc3ccccc3C2=O)cc1	-	0	-	-	0
Cc1cc(C)cc(S(=O)(=O)N2CCN(c3nc(-c4cccs4)nc4ccccc34)CC2)c1	-	?	0	0	?
CCOc1ccccc1NC(=O)c1c(NC(=O)Cc2ccc(OC)cc2)sc2c1CCC2	-	5.8µM	-	-	8.2µM
O=C(Nc1cccc(Cl)c1Cl)c1cc(S(=O)(=O)NCCc2ccccc2)ccc1F	0	?	0	0	?
O=C(NCc1ccccc1)C(=O)NCC1OCCN1C(=O)c1ccc(Cl)cc1 (configuration not stated)	0	0	0	0	0
COc1cc(C#N)ccc1OC(=O)C1CCN(C(=O)c2ccc(F)cc2)CC1	0	0	0	0	0
CCc1ccccc1CC1CN(Cc2ccccc2)Cc2ccccc2N1c1ccc(OC)cc1 (configuration not stated)	0	11.6µM	0	0	?
